In test [1] the test system is PRMT1 (protein arginine N-methyltransferase 1). Briefly: PRMT1 binders on small-molecule microarrays, primary screen, biochemical, small-molecule microarray, 635 nm fluorescence (AID 1088).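 Also: binding of Prmt1 protein to compounds spotted on small-molecule microarray slides.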 As to conditions: small-molecule microarray binding, higher = more signal.
The nature of test [2]: yeast growth modulation, basal conditions, primary screen, YJM789 clinical isolate, OD600, 24 h (AID 1089).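 Also: growth of clinical yeast isolate S. cerevisiae YJM 789 seeded 1000 cells per well; test concentration not given here.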 As to conditions: S. cerevisiae YJM789 growth, higher = more signal, called active from +8 up or from −8 down.
The nature of test [3]: fission yeast growth modulation, primary screen, strain 972, OD600, 24 h, no modulator (AID 1090).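 Also: basal condition with compound alone and no growth modifier present; test concentration not given here.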 As to conditions: S. pombe 972 growth, higher = more signal, called active from +8 up or from −8 down.
A short description of test [4]: S. cerevisiae growth modulation with rapamycin, primary screen, strain BY4716, OD600, 96 h (AID 1091). Also: test concentration not given here. As to conditions: higher = more signal, called active from +8 up or from −8 down.
For test [5], the target named is Torsin-1A-interacting protein 2 (Homo sapiens) (UniProt Q8NFQ8). The experiment in a line: LULL1 binders on small-molecule microarray, primary screen, cell lysate, human LULL1 lysate, 635/667 nm fluorescence (AID 1092).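 Also: probe is lysate of COS7 cells overexpressing human LULL1; score merges per-feature 667 nm fluorescence with signal-to-noise.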 As to conditions: hLULL1 lysate binding, 635 nm fluorescence, higher = more signal.
Chain of Torsin-1A-interacting protein 2 (Homo sapiens) (Q8NFQ8 whole entry, looked up): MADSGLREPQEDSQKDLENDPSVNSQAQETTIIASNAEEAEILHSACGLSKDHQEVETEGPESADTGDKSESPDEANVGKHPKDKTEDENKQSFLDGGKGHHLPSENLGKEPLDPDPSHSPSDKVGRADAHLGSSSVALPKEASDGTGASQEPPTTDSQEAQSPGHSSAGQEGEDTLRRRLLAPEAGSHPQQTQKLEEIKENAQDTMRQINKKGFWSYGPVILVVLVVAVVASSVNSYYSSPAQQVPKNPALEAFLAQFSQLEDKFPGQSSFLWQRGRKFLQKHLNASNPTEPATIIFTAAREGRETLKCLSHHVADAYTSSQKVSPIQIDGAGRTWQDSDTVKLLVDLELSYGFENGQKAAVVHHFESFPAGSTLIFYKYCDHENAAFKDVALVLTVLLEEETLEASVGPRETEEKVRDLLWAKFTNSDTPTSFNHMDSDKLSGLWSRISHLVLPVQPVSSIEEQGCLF
Test [6] in a line: E. coli growth modulation, two-sided OD650, primary screen, E. coli filamentation project, strain DRC41, 24 h (AID 1093).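 Also: MC1000 strain lacking acrAB efflux and sulA so SOS filamentation is blocked; test concentration not given here.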 As to conditions: OD650, 24 h, higher = more signal, called active from +8 up or from −8 down.
Test [7] can be described thus: small-molecule microarray binders of probe aLefty2, primary screen, biochemical, biotinylated probe, 635/667 nm fluorescence (AID 1094).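 Also: score merges spot fluorescence near 667 nm with spot signal-to-noise ratio.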 As to conditions: higher = more signal.
In test [8] the test system is Noggin (protein binding on small-molecule microarray). Briefly: Noggin binders on small-molecule microarray, primary screen, biochemical, 635/667 nm fluorescence (AID 1095).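 Also: score merges 667 nm feature fluorescence with signal to noise over triplicate slides.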 As to conditions: 635 nm fluorescence, higher = more signal.
The target of test [9] is Neurogenic locus notch homolog protein 3 (Homo sapiens) (UniProt Q9UM47). Briefly: NOTCH3 binders on small-molecule microarray, primary screen, biochemical, 635/667 nm fluorescence (AID 1096). As to conditions: NOTCH3 binding, 635 nm fluorescence, higher = more signal.
Chain of Neurogenic locus notch homolog protein 3 (Homo sapiens) (Q9UM47 whole entry, looked up): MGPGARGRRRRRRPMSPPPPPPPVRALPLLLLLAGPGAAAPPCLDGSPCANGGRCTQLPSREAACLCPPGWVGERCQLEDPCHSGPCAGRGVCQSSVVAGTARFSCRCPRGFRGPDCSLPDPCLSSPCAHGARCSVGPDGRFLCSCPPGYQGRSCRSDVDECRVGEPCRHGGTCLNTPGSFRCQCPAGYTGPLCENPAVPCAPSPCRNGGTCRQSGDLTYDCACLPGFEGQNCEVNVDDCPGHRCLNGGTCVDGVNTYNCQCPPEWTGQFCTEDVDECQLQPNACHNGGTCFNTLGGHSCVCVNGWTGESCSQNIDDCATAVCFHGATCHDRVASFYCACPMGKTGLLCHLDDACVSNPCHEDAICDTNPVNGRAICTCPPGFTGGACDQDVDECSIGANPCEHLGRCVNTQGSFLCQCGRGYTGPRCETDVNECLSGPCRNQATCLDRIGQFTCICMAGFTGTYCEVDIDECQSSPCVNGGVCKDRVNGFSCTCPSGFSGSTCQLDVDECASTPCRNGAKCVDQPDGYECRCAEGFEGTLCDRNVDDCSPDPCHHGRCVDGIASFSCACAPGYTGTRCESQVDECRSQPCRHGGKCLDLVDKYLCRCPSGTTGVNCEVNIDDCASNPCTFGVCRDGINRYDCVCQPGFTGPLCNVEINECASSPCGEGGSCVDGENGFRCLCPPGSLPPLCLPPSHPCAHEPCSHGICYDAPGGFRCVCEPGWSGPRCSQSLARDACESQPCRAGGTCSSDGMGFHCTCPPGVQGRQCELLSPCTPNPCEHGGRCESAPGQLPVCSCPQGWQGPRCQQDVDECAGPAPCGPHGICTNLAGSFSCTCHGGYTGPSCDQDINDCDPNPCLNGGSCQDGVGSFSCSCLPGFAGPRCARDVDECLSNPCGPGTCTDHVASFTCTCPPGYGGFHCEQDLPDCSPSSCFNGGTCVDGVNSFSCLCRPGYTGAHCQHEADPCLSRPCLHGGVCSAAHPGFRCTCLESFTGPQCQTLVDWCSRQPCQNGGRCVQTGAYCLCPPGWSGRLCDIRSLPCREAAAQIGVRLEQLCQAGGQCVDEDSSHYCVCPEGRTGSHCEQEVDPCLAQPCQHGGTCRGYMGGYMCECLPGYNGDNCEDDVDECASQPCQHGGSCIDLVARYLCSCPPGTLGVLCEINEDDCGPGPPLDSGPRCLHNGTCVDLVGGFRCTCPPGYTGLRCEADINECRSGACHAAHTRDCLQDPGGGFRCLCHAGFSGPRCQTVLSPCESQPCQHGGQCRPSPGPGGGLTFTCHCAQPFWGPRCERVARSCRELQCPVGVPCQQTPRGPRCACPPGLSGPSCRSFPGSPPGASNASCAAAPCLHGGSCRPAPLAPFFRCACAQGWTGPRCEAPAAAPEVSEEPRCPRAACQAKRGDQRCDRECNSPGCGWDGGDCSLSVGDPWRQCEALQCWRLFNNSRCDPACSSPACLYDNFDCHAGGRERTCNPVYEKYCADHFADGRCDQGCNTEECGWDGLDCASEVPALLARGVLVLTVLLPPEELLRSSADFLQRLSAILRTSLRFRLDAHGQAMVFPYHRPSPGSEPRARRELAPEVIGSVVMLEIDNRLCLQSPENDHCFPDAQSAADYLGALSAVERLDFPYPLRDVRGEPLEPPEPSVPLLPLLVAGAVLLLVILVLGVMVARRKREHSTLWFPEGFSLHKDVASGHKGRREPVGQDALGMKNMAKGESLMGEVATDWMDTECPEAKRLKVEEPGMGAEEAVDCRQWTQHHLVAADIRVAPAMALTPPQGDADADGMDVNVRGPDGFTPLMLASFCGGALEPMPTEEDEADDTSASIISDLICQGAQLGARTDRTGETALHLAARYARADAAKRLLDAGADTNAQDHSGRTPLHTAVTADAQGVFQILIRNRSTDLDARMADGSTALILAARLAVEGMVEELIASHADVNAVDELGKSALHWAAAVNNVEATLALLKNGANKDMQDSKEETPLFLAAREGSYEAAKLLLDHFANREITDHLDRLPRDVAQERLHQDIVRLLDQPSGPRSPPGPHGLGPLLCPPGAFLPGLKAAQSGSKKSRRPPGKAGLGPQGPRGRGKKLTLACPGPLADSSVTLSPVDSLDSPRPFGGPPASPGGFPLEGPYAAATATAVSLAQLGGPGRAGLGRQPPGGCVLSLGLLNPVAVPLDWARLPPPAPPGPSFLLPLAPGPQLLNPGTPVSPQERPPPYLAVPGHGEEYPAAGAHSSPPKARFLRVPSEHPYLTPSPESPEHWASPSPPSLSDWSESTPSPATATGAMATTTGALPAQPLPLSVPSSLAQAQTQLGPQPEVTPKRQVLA
Test [10] is described as follows: small-molecule microarray binders of probe aEGFR, primary screen, biochemical, biotinylated probe, 635/667 nm fluorescence (AID 1097).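 Also: probe is a biotinylated anti-EGFR antibody binding compounds printed on slides; score combines fluorescence near 667 nm and signal to noise of each spot.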 As to conditions: higher = more signal.
For test [11], the system named is Plasmodium falciparum Sir2 (PF13_0152, Sir2A). Briefly: pfSir2 binders on small-molecule microarrays, primary screen, biochemical, small-molecule microarray, 635 nm fluorescence (AID 1098).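 Also: score merges spot fluorescence intensity with its signal-to-noise ratio.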 As to conditions: small-molecule microarray binding, fluorescence 635 nm; higher = more signal.
Test [12] in a line: small-molecule microarray binders of probe aDKK1, primary screen, biochemical, biotinylated probe, 635/667 nm fluorescence (AID 1099).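 Also: score merges 667nm spot fluorescence with signal to noise across triplicate slides; reference of the scale not given here.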 As to conditions: higher = more signal.
A short description of test [13]: small-molecule microarray binders of probe aCHRDL2, primary screen, biochemical, biotinylated probe, 635/667 nm fluorescence (AID 1100). As to conditions: higher = more signal.
Test [14] is described as follows: splicing luciferase reporter signal modulators, primary screen, spliceosome inhibition project, cell-based, HEK293, splice +/- reporter (AID 1101).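 Also: HEK293 cells carrying a splicing-competent luciferase reporter gene; test concentration not given here.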 As to conditions: luminescence, 24 h, higher = more signal, called active from +8 up or from −8 down.
Test [15] deals with Fibroblast growth factor 10 (Homo sapiens) (UniProt O15520). Briefly: FGF10 binders on small-molecule microarrays, primary screen, biochemical, small-molecule microarray, 635 nm fluorescence (AID 1102). As to conditions: FGF10 binding, fluorescence 635 nm, higher = more signal.
Chain of Fibroblast growth factor 10 (Homo sapiens) (O15520 whole entry, looked up): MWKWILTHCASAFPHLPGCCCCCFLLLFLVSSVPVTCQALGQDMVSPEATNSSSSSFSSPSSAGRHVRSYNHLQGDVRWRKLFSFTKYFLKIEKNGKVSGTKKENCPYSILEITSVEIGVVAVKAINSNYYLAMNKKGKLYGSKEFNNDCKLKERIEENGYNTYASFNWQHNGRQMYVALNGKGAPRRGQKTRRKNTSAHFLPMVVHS
Test [16] deals with glycogen synthase kinase-3 (GSK3A per assay name; protocol says GSK3B). The experiment in a line: GSK3 binders on small-molecule microarrays, primary screen, biochemical, small-molecule microarray, 635 nm fluorescence, GSK3A (AID 1103). Also: the record names both GSK3A and GSK3B. As to conditions: small-molecule microarray binding, fluorescence 635 nm; higher = more signal.
For test [17], the target named is Epidermal growth factor receptor (Homo sapiens) (UniProt P00533). Briefly: EGFR binders on small-molecule microarrays, primary screen, biochemical, small-molecule microarray, 635 nm fluorescence (AID 1104).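 Also: score merges 667 nm emission intensity with spot signal to noise over triplicate slides.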 As to conditions: EGFR binding, higher = more signal.
Chain of Epidermal growth factor receptor (Homo sapiens) (P00533 whole entry, looked up): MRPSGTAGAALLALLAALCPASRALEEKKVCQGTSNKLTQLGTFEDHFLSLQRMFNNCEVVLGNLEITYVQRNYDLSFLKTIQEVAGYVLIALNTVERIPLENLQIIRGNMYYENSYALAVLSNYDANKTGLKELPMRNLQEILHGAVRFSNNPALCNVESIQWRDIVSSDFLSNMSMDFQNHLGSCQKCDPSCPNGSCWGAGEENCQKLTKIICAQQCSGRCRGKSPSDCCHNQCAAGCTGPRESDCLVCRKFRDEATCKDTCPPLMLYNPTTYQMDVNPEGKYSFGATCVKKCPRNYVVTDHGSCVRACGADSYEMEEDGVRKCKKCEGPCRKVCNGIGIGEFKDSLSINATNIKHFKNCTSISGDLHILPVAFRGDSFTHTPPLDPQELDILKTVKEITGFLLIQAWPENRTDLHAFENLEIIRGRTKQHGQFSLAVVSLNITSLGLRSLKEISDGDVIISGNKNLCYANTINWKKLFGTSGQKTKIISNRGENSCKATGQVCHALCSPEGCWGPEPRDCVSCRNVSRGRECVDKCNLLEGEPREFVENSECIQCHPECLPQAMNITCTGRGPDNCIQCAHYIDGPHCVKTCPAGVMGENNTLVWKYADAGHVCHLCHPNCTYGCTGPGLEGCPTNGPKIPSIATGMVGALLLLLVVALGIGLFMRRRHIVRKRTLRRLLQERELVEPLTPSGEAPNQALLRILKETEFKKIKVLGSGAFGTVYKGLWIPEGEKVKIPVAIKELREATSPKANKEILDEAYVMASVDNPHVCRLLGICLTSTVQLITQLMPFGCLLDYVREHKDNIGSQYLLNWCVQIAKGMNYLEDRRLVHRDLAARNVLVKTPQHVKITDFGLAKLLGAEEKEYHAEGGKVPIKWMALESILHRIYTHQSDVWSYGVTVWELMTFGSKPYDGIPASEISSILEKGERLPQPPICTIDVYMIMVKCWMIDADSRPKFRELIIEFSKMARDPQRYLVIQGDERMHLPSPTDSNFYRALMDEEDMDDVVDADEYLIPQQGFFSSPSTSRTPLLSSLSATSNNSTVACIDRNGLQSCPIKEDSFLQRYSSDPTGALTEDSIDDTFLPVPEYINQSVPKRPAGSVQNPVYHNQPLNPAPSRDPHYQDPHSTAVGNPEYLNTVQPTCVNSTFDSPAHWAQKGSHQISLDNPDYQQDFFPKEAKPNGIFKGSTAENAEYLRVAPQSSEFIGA
The target of test [18] is Follistatin-related protein 3 (Homo sapiens) (UniProt O95633). The experiment in a line: FSTL3 binders on small-molecule microarrays, primary screen, biochemical, small-molecule microarray, 635 nm fluorescence (AID 1105).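 Also: score merges emission near 667 nm and signal to noise per printed spot across three slides.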 As to conditions: FSTL3 binding, higher = more signal.
Chain of Follistatin-related protein 3 (Homo sapiens) (O95633 whole entry, looked up): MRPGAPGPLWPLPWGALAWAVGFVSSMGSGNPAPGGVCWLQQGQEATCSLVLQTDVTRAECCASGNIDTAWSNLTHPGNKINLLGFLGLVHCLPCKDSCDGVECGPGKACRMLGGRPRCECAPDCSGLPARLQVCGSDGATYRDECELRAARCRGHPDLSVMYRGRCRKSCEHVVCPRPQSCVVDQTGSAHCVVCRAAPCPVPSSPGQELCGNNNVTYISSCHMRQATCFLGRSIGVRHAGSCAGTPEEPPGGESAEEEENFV
In test [19] the target is Dickkopf-related protein 1 (Homo sapiens) (UniProt O94907). Briefly: DKK1 binders on small-molecule microarrays, primary screen, biochemical, small-molecule microarray, 635 nm fluorescence scan (AID 1106).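 Also: score merges emission near 667 nm with signal to noise over three replicate slides.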 As to conditions: DKK1 binding, higher = more signal.
Chain of Dickkopf-related protein 1 (Homo sapiens) (O94907 whole entry, looked up): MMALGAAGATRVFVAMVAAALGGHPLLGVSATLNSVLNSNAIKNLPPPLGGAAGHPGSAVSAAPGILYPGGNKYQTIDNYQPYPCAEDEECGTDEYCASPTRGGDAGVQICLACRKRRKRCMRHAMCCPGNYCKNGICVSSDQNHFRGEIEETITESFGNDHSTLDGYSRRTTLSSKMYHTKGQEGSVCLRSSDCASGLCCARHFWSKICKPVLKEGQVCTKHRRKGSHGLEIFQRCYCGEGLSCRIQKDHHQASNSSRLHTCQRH
Test [20] concerns Inhibin beta A chain (activin A). Briefly: INHBA (activin A) binders on microarrays, primary screen, biochemical, small-molecule microarray, 635 nm fluorescence scan (AID 1107).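 Also: mouse activin A protein probed at 4.33 µg/mL on printed slides; score merges bound-protein fluorescence near 667 nm with spot signal-to-noise.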 As to conditions: small-molecule microarray binding, higher = more signal.

Activity calls are given as the source filed them.

As to `C=C(/C(=C/C[C@@H](OC(C)=O)c1ccccc1OCCO)c1cc(C(=O)OC)ccc1OC)C(C)C`, the composite z-score in [1] was 0.551; in test [5], 0.231; in test [7], -0.119; in test [8], 0.235; in [9], -0.163; in test [10] it was 0.198. Besides, the composite z-score in [11] was 1.08; in test [12] it was -0.114; in test [13] it was -0.242; in [15], 0.419; in test [16] it was 0.115; in test [17] it was -0.209. Besides, the composite z-score was -0.0844 in test [18], 0.0006 in [19] and 0.772 in test [20]. For the same molecule, the z-score is 0.343 (inactive) in test [2]; -0.377 (inactive) in test [3]; -0.729 (inactive) in [4]; 0.505 (inactive) in test [6]; 0.314 (inactive) in test [14].

As to `COCCOC(=O)N1C(=O)[C@@]2(c3cc(C#CCC(C(=O)OC)C(=O)OC)ccc31)[C@H](C(=O)N1CCc3cc(OC)c(OC)cc3C1)[C@H]1C(=O)O[C@H](c3ccccc3)[C@H](c3ccccc3)N1[C@@H]2c1ccc(O)cc1`, the composite z-score in [1] came out at 1.54; in [5], 1.99; in [7], 0.0704; in [8], 1.19; in test [9], 1.08; in test [10] it was 0.135. For the same molecule, the composite z-score in [11] is 0.86; in test [12], 0.148; in test [13], 0.0085; in test [15], 1.24; in [16] it was 0.636; in test [17], 0.868. Moreover, the composite z-score in [18] worked out at 1.47; in test [19] it was 1.62; in test [20], 0.418. Also, the z-score was 0.215 (inactive) in test [2]; 0.233 (inactive) in test [3]; 0.773 (inactive) in test [4]; 0.204 (inactive) in test [6]; 1.5 (inactive) in test [14].

Take `CCOC(=O)C1=CCC(c2cc3ccccc3[nH]2)N(S(=O)(=O)c2ccccc2[N+](=O)[O-])C1` (stereo not given): the composite z-score in test [1] is 0.659; in test [5] it was 3.07; in test [7], -0.125; in test [8] it was 0.674; in test [9] it was 0.356; in [10], 0.0357. For the same molecule, the composite z-score was 0.984 in [11]; 0.225 in test [12]; -0.006 in test [13]; 0.696 in test [15]; 0.565 in test [16]; -0.106 in test [17]. The composite z-score is 0.319 in [18], -0.117 in test [19] and 0.722 in test [20]. Further, the z-score was -0.134 (inactive) in [2]; 1.18 (inactive) in test [3]; 1.41 (inactive) in test [4]; -0.424 (inactive) in [6]; -0.365 (inactive) in test [14].

With `CC(C)C[C@@H]1NC(=O)[C@@H]2C[C@H](C(=O)NCCCC[N+](C)(C)C)[C@H](c3ccc(O)cc3)N2C1=O`, the composite z-score in test [1] was 1.53; in test [5] it was 1.76; in test [7] it was -0.0295; in [8], 1.91; in test [9] it was 1.02; in [10], 0.0251. In addition, the composite z-score in test [11] is 1.39; in test [12], -0.0913; in test [13], -0.587; in [15] it was 1.3; in test [16], 0.896; in [17], 0.81. Further, the composite z-score was 1.56 in test [18], 1.79 in test [19] and -0.531 in test [20]. Moreover, the z-score was -0.246 (inactive) in test [2]; 0.491 (inactive) in test [3]; -1.48 (inactive) in [4]; 0.0731 (inactive) in test [6]; 0.438 (inactive) in test [14].

On to `CC[C@H](C)C(=O)O[C@H]1CC[C@]2(C)C3=C(CCC2C1(C)C)[C@]1(C)CC[C@H]([C@H](C)CCCC(C)C)[C@@]1(C)CC3` (stereo not given in full), for which the composite z-score in [1] is 0.0683; in test [5], 0.125; in test [7], -0.108; in [8], 0.296; in test [9] it was 0.854; in test [10], -0.0431. In addition, the composite z-score in [11] is 0.479; in [12] it was -0.0754; in test [13], -0.314; in test [15], 0.48; in test [16] it was 0.634; in test [17], 0.65. Further, the composite z-score turned out to be 0.487 in test [18], 0.474 in test [19] and 0.0848 in test [20]. Moreover, the z-score in [2] was 0.737 (inactive); in test [3], 0.14 (inactive); in [4], 0.17 (inactive); in [6] it was 2.24 (inactive); in test [14], -0.634 (inactive).

The values above are taken from PubChem BioAssay.
